# Test results: the supplement of paper PMC10105736
# Values without a mark were called inactive.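 How the source made its calls: active = MAPPIT score above the 99th percentile of random reference set scores in the same batch; inactive = at or below it.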
# How the values were obtained:
# Experiment in all cases: MAPPIT interaction score (arbitrary units); higher = stronger binary interaction signal, active = hit call of the paper
# CG14764 = settings: MAPPIT configuration: N-N; pair source set: Curagen_low_conf
# CG6933 = settings: MAPPIT configuration: N-N; pair source set: Lit-BS-16
# CG15369 = settings: MAPPIT configuration: N-N; pair source set: Finley_Y2H
# CG32548 = settings: MAPPIT configuration: N-N; pair source set: Finley_Y2H
# CG14818 = settings: MAPPIT configuration: N-N; pair source set: screen_2
# Tm1 = settings: MAPPIT configuration: N-N; pair source set: screen_1
# dgrn = settings: MAPPIT configuration: N-N; pair source set: screen_1
# CG15126 = settings: MAPPIT configuration: N-N; pair source set: Curagen_high_conf
# Slob = settings: MAPPIT configuration: N-N; pair source set: Curagen_high_conf
# CG1532 = settings: MAPPIT configuration: N-N; pair source set: Finley_Y2H
# CG7560 = settings: MAPPIT configuration: N-N; pair source set: Finley_Y2H
# CG15211 = settings: MAPPIT configuration: N-N; pair source set: screen_2
# ReepB = settings: MAPPIT configuration: N-C; pair source set: screen_3
# CG14535 = settings: MAPPIT configuration: N-N; pair source set: screen_2
# CG15347 = settings: MAPPIT configuration: N-C; pair source set: screen_3
# CG14563 = settings: pair source set: RRS
# CG17162 = settings: MAPPIT configuration: N-C; pair source set: screen_3
# Dlc90F = settings: MAPPIT configuration: N-N; pair source set: Lit-BS-16
# 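Further: HEK293T cells with Epo stimulation, STAT-responsive firefly luciferase reporter, fold induction versus unstimulated cells divided by the larger fold induction of two negative controls lacking either bait or prey.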
binder,measurement,setting,value
cad (protein) MVSHYYNTLPYTQKHSAANLAYASAAGQPWNWTPNYHHTPPNHQFLGDVDSSHAAHHAAAAHQMYYNSHHMFHSAAAASAGEWHSPASSTADNFVQNVPTSAHQLMQQHHHHHAHASSSSASSGSSSSGGAPGAPQLNETNSSIGVGGAGGGGGVGGATDGGPGSAPPNHQQHIAEGLPSPPITVSGSEISSPGAPTSASSPHHHLAHHLSAVANNNNNNNNNNNSPSTHNNNNNNNSVSNNNRTSPSKPPYFDWMKKPAYPAQPQPGKTRTKDKYRVVYTDFQRLELEKEYCTSRYITIRRKSELAQTLSLSERQVKIWFQNRRAKERKQNKKGSDPNVMGVGVQHADYSQLLDAKAKLEPGLHLSHSLAHSMNPMAAMNIPAMRLHPHLAAHSHSLAAVAAHSHQLQQQHSAQMSAAAAVGTLSM,MAPPIT interaction score,CG14764,-0.0445
same,MAPPIT interaction score,CG6933,-0.219
Gel (protein) MDASGAATMAVLSSLLVFLALSSSLCSAGTLNARPAFPVQSGEIQPSGQNSKQAARRVMHPSFANAGRTPGLEIWRIENFEPVIYPKTNYGKFYTGDSFIVLNTIENKKDKKLSWDVHFWLGLETSTDEAGAAAILTVQLDDLLNGGPVQHREVQDHESQLFLSYFKNGIRYEQGGVGTGFKHVETNAQGETRLFQVKGKRNVRVRQVNLSVSSMNTGDCFILDAGSDIYVYVGSQAKRVEKLKAISAANQIRDQDHNGRARVQIVDDFSTDADKQHFFDVLGSGSADQVPDESTADEDSAFERTDAAAVSLYKVSDASGKLKVDIIGQKPLTQAMLDTRECFILDTGSGIFVWVGKGATQKEKTDAMAKAQEFLRTKKYPAWTQIHRIVEGSESAPFKQYFDTWRDAGMSHSRLIRSALGIGSDELLNDDEIDSVVTQLKKSGGRAFGFMPDHGQNVIETITQYVAKPGSDEIVVSTVPFDEKLPLLGFASYVLTYNYEANNGDTGSLTYVWHGVKASAAARKRAFEEGLVGSKDGLLVQTNQGHEPRHFYKIFKGKLLTSFTALPVTAQLFRIRGTVESDVHASEVAADSSSLASSDAFVLHSGKSHKIYIWNGLGASAFEKQAAVDRFSDYWDDVELEQVEEGAEPDEFWEELNGEGQYDRSLGDDGAPLLESRLFHCHLSSGGFLKVEEVAQYEQEDLDSDDIMLLDAGDEIYLWVGYGVSEEENGKLLDTAKLYFNLEPTARSFDTVSIIRVPQGKEPRVFKRMFPNWDDNYWQNQPSYEDMKQLVIDANNEV,MAPPIT interaction score,CG15369,0.935
same,MAPPIT interaction score,CG32548,0.0886
CG10681 (protein) MSHLGLADVHQSEDATPDLESFTGFGNSAAEAFIQSLAGMVNQGDVETMIRAQKQMLQRFEKTNEMLLNCNALSQSRLKSASEDFKRHVKCLSEMKKDLDYIFRKIRIIKQKLQSQFPAIYAEVQPQRSSLAEEAEDDTEAQAKKTAETPAPAAAKPVLSTKKSAATIEYVQMEEAVDNGTVEIENELIKRVCSVETANPNDSSDCTSEDTG,MAPPIT interaction score,CG14818,5 (active)
same,MAPPIT interaction score,Tm1,2.36
same,MAPPIT interaction score,dgrn,0.165
Fem-1 (protein) MHAELYRTRKRWYESAWPGAGFWRGANDTLPVTNYITYPANFDQPDGQSLTPLTMAAMMGNVKFVKTLLSHYDVDLDRECNVIYDGMVVYGATALWVAAGMGHLQIVKMLVQAGAAINHNTKAQSSPLRAACYEGRLDIVEFLIDNGADVNATNLFNNNTLMIAAYKGHHLVVKTLLQNGSRANDQALCGATALHYAAESGHLDVVVALLDHGATLKKNELGITPALQAAERLHEDVLEAFIERPELMSLEEQITALELLGATYANDKIKYDVNKAYGYLLRAMQLRYSNPRGVIRKRVQPTVPAYDNWLETENLPELYAIKLNHHSIHMESLAIRERILGRNNPELPQAIIYRGAVMADQGRFYQCQVLWNYAIDLRMRNNVSVDRDLLRFAQLFAQILRVENHNLTLDHVLPVLAKCQQEIENNKFKIKEAKPNACPSLWQDQNNQNCITALYLIKIVTHLARRKKDQNIDEEHIQQLFLVVRKFIQNDTRLQDGQTLLHIAVNGVMPVDEFYTNEMCRFPCYATALVLVHCGASVVAVDSDRNTPLHILVTKVNTTQDRQAEMARILELFVEAGAHLDAVNAAGQTAATACKLPILANRLHAHQNAHTSLKCLAARSIATNRLNFKGLIPTQLEAFIQMHSVRKVLP,MAPPIT interaction score,CG15126,2.87 (active)
same,MAPPIT interaction score,Slob,0.0788
sel (protein) MLTKALILFGLLALAQGYSFTSREVKCHVCKAVVTELEEAIAKEDPHKMADVSGFRLDAQGNSISKKVRLVKSEMFLTELMEKICEKMDDYLKATYKSNGKFTLLKMIINGQMNPDSSLVDFVQDGDLNKSLGHFCNEVLEDNDEIFVKAFQAEELGNDLDIKICSEQASYCDESPVQEEYDFDGKEEL,MAPPIT interaction score,CG1532,-0.121
same,MAPPIT interaction score,CG7560,0.327
GluProRS (protein) MSIKLKANLNNPPISGLATAHLINGTVPVEIVWSKEETSLQFPDNRLLVCHSNNDVLRALARAAPDYKLYGETAIERTQIDHWLSFSLTCEDDISWALSFLDKSIAPVTYLVANKLTIADFALFNEMHSRYEFLAAKGIPQHVQRWYDLITAQPLIQKVLQSLPEDAKVKRSPQSSKEQTPAKTGERKQEGKFVDLPGAEMGKVVVRFPPEASGYLHIGHAKAALLNQYYALAFQGTLIMRFDDTNPAKETVEFENVILGDLEQLQIKPDVFTHTSNYFDLMLDYCVRLIKESKAYVDDTPPEQMKLEREQRVESANRSNSVEKNLSLWEEMVKGSEKGQKYCVRAKIDMSSPNGCMRDPTIYRCKNEPHPRTGTKYKVYPTYDFACPIVDAIENVTHTLRTTEYHDRDDQFYWFIDALKLRKPYIWSYSRLNMTNTVLSKRKLTWFVDSGLVDGWDDPRFPTVRGIIRRGMTVEGLKEFIIAQGSSKSVVFMNWDKIWAFNKKVIDPIAPRYTALEKEKRVIVNVAGAKVERIQVSVHPKDESLGKKTVLLGPRIYIDYVDAEALKEGENATFINWGNILIRKVNKDASGNITSVDAALNLENKDFKKTLKLTWLAVEDDPSAYPPTFCVYFDNIISKAVLGKDEDFKQFIGHKTRDEVPMLGDPELKKCKKGDIIQLQRRGFFKVDVAYAPPSGYTNVPSPIVLFSIPDGHTKDVPTSGLKVNAPDAKATKKASSPVSSSGQASELDSQISQQGDLVRDLKSKKAAKDQIDVAVKKLLALKADYKSATGKDWKPGQTSASSAPVPAASSSSANDAVSVNASIVKQGDLVRDLKGKKASKPEIDAAVKTLLELKAQYKTLTGQDWKPGTVPTTAAPSASAAPSVGVNDSVAQILSQITAQGDKVRELKSAKADKATVDAAVKTLLSLKADYKAATGSDWKPGTTAPAPAAAPVKVKQEKNPDPASVLTVNTLLNKIAQQGDKIRQLKSAKSEKSLVEAEVKLLLALKTDYKSLTGQEWKPGTVAPAPTTVNVIDLTGGDSGSDVGSVLSKIQAQGDKIRKLKSEKAAKNVIDPEVKTLLALKGEYKTLSGKDWTPDAKSEPAVVKKEASPVSMASPAKDELTQEINAQGEKVRAAKGNKAAKEVIDAEVAKLLALKAKYKEVTGTDFPVAGRGGGGGGGSAKKAPKEAQPKPAKPVKKEPAADASGAVKKQTRLGLEATKEDNLPDWYSQVITKGEMIEYYDVSGCYILRQWSFAIWKAIKTWFDAEITRMGVKECYFPIFVSKAVLEKEKTHIADFAPEVAWVTKSGDSDLAEPIAVRPTSETVMYPAYAKWVQSYRDLPIRLNQWNNVVRWEFKQPTPFLRTREFLWQEGHTAFADKEEAAKEVLDILDLYALVYTHLLAIPVVKGRKTEKEKFAGGDYTTTVEAFISASGRAIQGATSHHLGQNFSKMFEIVYEDPETQQKKYVYQNSWGITTRTIGVMIMVHADNQGLVLPPHVACIQAIVVPCGITVNTKDDERAQLLDACKALEKRLVGGGVRCEGDYRDNYSPGWKFNHWELKGVPLRLEVGPKDLKAQQLVAVRRDTVEKITIPLADVEKKIPALLETIHESMLNKAQEDMTSHTKKVTNWTDFCGFLEQKNILLAPFCGEISCEDKIKADSARGEEAEPGAPAMGAKSLCIPFDQPAPIAASDKCINPSCTNKPKFYTLFGRSY,MAPPIT interaction score,CG15211,0.0202
same,MAPPIT interaction score,ReepB,1.56
Deaf1 (protein) MEQVDSSTELHLNRKDLAALAEDVVKEEVILESSSHHHHHHHHQLDTKVRMVTSSSNDNSGSGGASGGTSGAGGGNGGGGVVSVPVSLPIGSMITGTTFNVITPDQLPPHFKPMLCVDNNGYLSGSTVSMGNDLKTIVIQQQQTQPGGGGGGANNAGTNTTATNTIGLNHDGSGSNNSHDSLATLEHAAGGASGVGGGGGGTGGGSSGWSENPSTQHNEVFQIRCKTTCAELYRSKLGSGGRGRCVKYKDKWHTPSEFEHVCGRGSSKDWKRSIKYGGKSLQSLIDEGTLTPHATNCSCTVCCDDEAGESASGPVRLFTPYKRRKRNQTDLDMESGPKRKRNTHHSNNNNSNTNNNNTSGSGANNCVDVTAAVAAATASVVDENNMFLSEENITSKDEPWAALNDSLDTSTELVDQSQMGNTYERETFVVNINDGSSIAVLDTSQSMKNIEHVYCTMVKATNDFKRMLNDMKQSFERRIEVLQKERDAAVSAMRVQVHADIDDPNISGSLHGNEIISAKKCANCNREALAECSLCRKTPYCSEFCQRKDWNAHQVECTRNPQTTTQQVMLLIDDQS,MAPPIT interaction score,CG14535,0.95
aph-1 (protein) MTLPEFFGCTFIAFGPPFALFVFTIANDPVRIIILIAAAFFWLLSLLISSLWYALIPLKEFLAFGVVFSVCFQEAFRYIIYRILRSTEQGLHAVAEDTRVTDNKHILAYVSGLGFGIISGMFALVNVLADMSGPGTMGLKGGTELFFVTSAAQALSIILLHTFWSVIFFNAFDTNNYIHIGYVVFSHLFVSLITLLNANELYTTTLLINYLVTILTGVLAFRVAGGTSRSFRKFITCQ,MAPPIT interaction score,CG15347,3.73
Mettl2 (protein) MLTTSSSTMLGKYGWQILRRLASKSWEHTRQRKKPSGAGSRVLTDAREVFEFNAWDHVQWDEEQELAAKAAVAKNSTSKMEAEQKERFQTDAPKFWDSFYGIHDNRFFKDRHWLFTEFPELAPLAADSAVLQPRSIFELGCGVGNTILPLLQYSSEPQLKVFGCDFSARAIEILRSQRQFDEKRCEVFVMDATLDHWQVPFEENSQDIIVMIFVLSAIEPKKMQRVLDNCYRYLRPGGLLLFRDYGRYDLAQLRFKSGKCMEDNFYVRGDGTMVYFFTEEELRGMMTQAGLQEEQLIVDRRLQVNRCRGLKMYRVWIQTKFRKPL,MAPPIT interaction score,CG14563; MAPPIT configuration: N-C,0.238
same,MAPPIT interaction score,CG14563; MAPPIT configuration: N-N,-0.0268
same,MAPPIT interaction score,CG17162,1.73
same,MAPPIT interaction score,Dlc90F,0.581
Nep3 (protein) MTRYKQTEFTEDDSSSIGGIQLNEATGHTGMQIRYHTARATWNWRSRNKTEKWLLITTFVMAITIFTLLIVLFTDGGSSDATKHVLHVQPHQKDCPSGNELPCLNKHCIFASSEILKSIDVTVDPCDDFYGYSCNQWIKNNPIPEGKSTWGTFGKLEQMNQLIIRNVLEKPAKSFKSDAERKAKVYYESCLDADEHMEKLGAKPMNDLLLQIGGWNVTKSGYNVANWTMGHTLKILHNKYNFNCLFGWAIGEDDKNSSRHVIQIDQGGLTLPTADYYNNKTDNHRKVLNEYIEYMTKVCVLLGANESDARAQMIGVINFEKKLANITIPLEDRRNEEAMYHPMQLRQLSKLAPFLNWTDHFDNAMQMVGRRVTDDEVVVVYAPDFLKNLSDIILKMEQTEEGKITLNNYLVWQAVRTLTSCLSKPFRDAYKGVRKALMGSDGGEEIWRYCVSDTNNVVGFAVGAIFVRQAFHGESKPAAEQMIAEIREAFKMNLQNLTWVDKQTREKAIEKANQISDMIGFPDYILDPVELDKKYAELNITPNAYFENNIQVAIYNLKSNLKRLDQPVNKTNWGMTPQTVNAYYTPTKNQIVFPAGILQTPFFDINNPKSLNFGAMGVVMGHELTHAFDDQGREYDKFGNINRWWDSKSIERFNEKSECIARQYSGYKMNGRTLNGKQTLGENIADNGGLKAAYHAYQRTKSDRDVDILKLPGLNLTHSQLFFVSFAQVWCSSTTDETNLLQMEKDPHSPSQFRVIGTLSNMKEFAEVFQCKPGKRMNPTEKCEVW,MAPPIT interaction score,CG15347,-1.12
